Assay results from PubChem BioAssay AID1159580 (chemical genetic matrix, 2015).
Among all 5,500 compounds or so, about 2,000 (36%) were called active. Inconclusive results (about 18%) are left out. Rule as the data show it: active = normalized growth mostly below about 0.91 (no sharp cut-off); inconclusive = no clear call, values can overlap the other calls; inactive = mostly above about 0.92. The list shows a part of the results.

Assay: chemical genetic growth profiling, strain panel (AID 1159580);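 also: tested at 20 µM; growth read once vehicle control cultures reached saturation at 30 °C; 1 = growth at the plate median or of vehicle wells; lower values mean less growth of the strain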
Conditions: S. cerevisiae deletion strains, growth OD
[1] = locus YAL013W, strain DEP1, active compounds read low
[2] = locus YGR078C, strain PAC10, active compounds read low
[3] = locus YMR263W, strain SAP30, active compounds read low
[4] = locus YNL128W, strain TEP1, active compounds read low
[5] = locus YNL322C, strain KRE1, active compounds read low
[6] = locus YPL055C, strain LGE1, active compounds read low
[7] = locus YPL241C, strain CIN2, active compounds read low
[8] = locus YAL040C, strain CLN3, active compounds read low
[9] = locus YER002W, strain NOP16, active compounds read low
[10] = locus YMR307W, strain GAS1, active compounds read low
[11] = locus YNL175C, strain NOP13, active compounds read low
[12] = locus YNL197C, strain WHI3, active compounds read low
[13] = locus YNL224C, strain SQS1, active compounds read low
[14] = locus YOR083W, strain WHI5 (second series), active compounds read low

Measured: normalized growth

N#CC(C#N)=CNc1cccc(N)n1
inactive: [1] 0.995 | locus YBR229C, strain ROT2, active compounds read low 1.01 | locus YCL061C, strain MRC1, active compounds read low 1.04 | locus YDL101C, strain DUN1, active compounds read low 1.05 | locus YDL134C, strain PPH21, active compounds read low 1.01 | locus YDR150W, strain NUM1, active compounds read low 1.07 | locus YEL061C, strain CIN8, active compounds read low 1 | [2] 1.02 | locus YGR229C, strain SMI1, active compounds read low 1.02 | locus YHR030C, strain SLT2, active compounds read low 1.05 | locus YHR087W, strain rtc3, active compounds read low 0.968 | locus YJR043C, strain POL32, active compounds read low 1.03 | locus YJR075W, strain HOC1, active compounds read low 1.05 | locus YLR039C, strain RIC1, active compounds read low 1.05 | locus YLR058C, strain SHM2 (second series), active compounds read low 0.992 | locus YLR085C, strain ARP6, active compounds read low 1.03 | locus YLR262C, strain YPT6, active compounds read low 1 | locus YML094W, strain GIM5, active compounds read low 0.991 | locus YMR219W, strain ESC1, active compounds read low 1 | [3] 1.05 | [4] 1 | locus YNL153C, strain GIM3, active compounds read low 1.02 | locus YNL298W, strain CLA4 (second series), active compounds read low 1.01 | [5] 1.01 | locus YNR030W, strain Alg12, active compounds read low 1 | [6] 0.996 | [7] 1 | locus YPR135W, strain CTF4, active compounds read low 1.07

CC(N)C1CCC(C(=O)Nc2ccncc2)CC1 (centres undefined)
inactive: [8] 0.989 | locus YCL061C, strain MRC1 (second series), active compounds read low 1 | locus YDR363W, strain ESC2, active compounds read low 0.985 | [9] 0.987 | [2] 1.02 | [3] 1 | [10] 1.02 | [4] 1.01 | [11] 0.992 | [12] 0.99 | [13] 0.993 | [14] 1.05 | [6] 0.987 | [7] 0.996

CC(C)(C=O)Cc1cc(C(C)(C)C)c(O)c(C(C)(C)C)c1
inactive: [1] 1.02 | [8] 0.968 | [9] 0.98 | [2] 1 | [10] 1.02 | [4] 1.02 | [11] 1.02 | [12] 0.989 | [13] 1 | [5] 0.994 | [14] 1.01 | [6] 1.01
